Screening data (PubChem BioAssay)
AMA1 RON2 block – qHTS for Inhibitors of AMA1-RON; Towards Development of Antimalarial Drug Lead: Primary Screen; AID 720542, 2013; Potency, µM (titrated, usually from 58.2 µM), inactives show top-dose activity change, negative = inhibition, hits mostly inhibitors; AlphaScreen AMA1-biotinylated RON2 peptide binding; 360,000 compounds, 0.2% hits;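 note: potency is the fitted concentration of half-maximal effect; 0% = vehicle wells and -100% = peptide control; nearly all actives have a fitted effect of over 45% in size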
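AMA1 (3D7) with his tag at 25 nM final met compounds first, then biotinylated RON2 peptide at 25 nM; detection used donor plus acceptor beads, 10 µg/mL apiece, read by AlphaScreen after 30 min at room temperature.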
Cycloheximide cs – Cycloheximide Counterscreen for Small Molecule Inhibitors of Shiga Toxin | AID 2314, 2010 | max response, % | cell reporter, cycloheximide protein synthesis inhibition counterscreen | 300,000 compounds, 12% hits; in the data active = max response mostly above about 13%, no sharp cut-off; inactive = mostly below about 14%; note: read at 38.3 µM for the half of the compounds with a filed dose; 0% is about no effect
SARS PLP yeast – qHTS of Yeast-based Assay for SARS-CoV PLP | AID 485353, 2010 | Potency, µM (top dose mostly 32.9 µM), for inactives: at the highest dose activity, positive = growth rescue, actives largely listed as activators | 330,000 compounds, 0.19% hits | S. cerevisiae expressing SARS-CoV PLpro, growth rescue; calls by dose curve; note: potency is the fitted concentration of half-maximal effect; 0% is about no effect; nearly all actives have a fitted effect of over 55% in size
Pf growth 96h – Primary qHTS for delayed death inhibitors of the malarial parasite plastid, 96 hour incubation; P. falciparum luciferase reporter growth, 96 h; Potency, µM (top dose mostly 28.7 µM), inactives show top-dose activity change, negative = inhibition, hits mostly inhibitors; 320,000 compounds, 6.9% hits; note: potency is the fitted concentration of half-maximal effect; % is set by controls: 0 for no effect and ±100 for the full control effect
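96 h incubation, 37 C, 5% CO2, of luciferase-reporter P. falciparum-infected RBCs (2% hematocrit, 0.05% parasitemia final) with test compounds; endpoint luminescence.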
Shiga toxin inh – A qHTS for Small Molecule Inhibitors of Shiga Toxin. Vero cells, Shiga toxin protein synthesis inhibition reporter. inhibition, % at 38.7 µM. 290,000 compounds, 9.2% hits; in the data active = inhibition mostly above about 28%, no sharp cut-off; inactive = mostly below about 43%; note: 0% is about no effect
Pf growth 48h – Primary qHTS for delayed death inhibitors of the malarial parasite plastid, 48 hour incubation | Potency, µM (doses to about 28.7 µM), for inactives: at the top dose activity change, negative = inhibition, actives largely listed as inhibitors | P. falciparum luciferase growth in erythrocytes, 48 h | AID 504832, 2011 | 310,000 compounds, 5.9% hits; note: potency is the fitted concentration of half-maximal effect; % is set by controls: 0 for no effect and ±100 for the full control effect
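Parasite viability was followed by luminescence of a genomically integrated firefly luciferase. Cultures held 0.1% parasitemia at 2% hematocrit (final), incubated under 5% CO2 at 37 C.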
* marks the source's active call; other numbers are inactive results; ? = inconclusive; . = no result shown; ! = not confirmed by another sample; [ ] = another dose, or the depositor's remark. Rows were chosen to be rich in hits. Some 19% of all compounds tested hit in one or more screens of this group. Unless noted, calls come from the whole dose curve; as a rule, active = well fitted curve in the direction sought with a large enough effect; inconclusive = small, poorly fitted or top-dose-only effect, or another doubt; inactive = no such curve, though single readings can be large; an effect the other way counts as inactive or inconclusive.

SMILES	AMA1 RON2 block	Cycloheximide cs	SARS PLP yeast	Pf growth 96h	Shiga toxin inh	Pf growth 48h
O=C(Cn1ncc2c3ccccc3n(Cc3ccccc3)c2c1=O)NCCCN1CCCC1=O	-2%	1	0%	?	22	?
Cc1cc(C)cc(C(=O)N(CCc2ccccc2)C2CC3CCC(C2)N3C)c1 (stereo not drawn)	-3%	-3	3%	?	-20	0%
O=C(N/N=C/C(Cl)=C/c1ccc([N+](=O)[O-])cc1)C(=O)Nc1ccc(C(=O)O)cc1	46%	1	0%	?	-2	12µM*
COC(=O)CN1C(=O)[C@@H]2[C@H](C1=O)[C@@H]1CC(C(=O)OC)=C[C@@H](C(=O)OC)C3C1=C(C(=O)C31CCCCC1)[C@@H]2C (stereo partly drawn)	.	4	.	.	-6	.
CC(C)CSC1=NSC2=NC(=O)/C(=C\c3coc4ccccc4c3=O)C(=N)N12	20%	27*	-13%	-1%	71*	48%
C=CCOc1nc(N2CCCC2)nc(N2CCCC2)n1	-2%	-2	-1%	50%	-13	-6%
OCCN1CCN(Cc2cc(Cl)c3cccnc3c2O)CC1	-95%	-3	18µM*	?	-12	.
ON(CCc1ccncc1)Cc1ccccc1	16%	.	.	.	.	.
c1ccc(CN2CCN(Cc3ccc4ccccc4c3)CC2)cc1	?	8	-2%	0.93µM*	15	?
c1ccc(-c2nnsc2Sc2ccccn2)cc1	41%	32*	-8%	21%	56*	34%
CN(CC(=O)NCC(=O)Nc1ccc(F)cc1)C1CCS(=O)(=O)C1 (stereo not drawn)	-4%	.	-1%	18%	.	6%
c1ccc2c(c1)OC(CCCN1CCCCC1)c1ccccc1S2 (stereo not drawn)	-7%	-5	-3%	10µM*	-8	13µM*
Cc1ccccc1C(=O)Nc1nncs1	2%	12	0%	.	15	10%
COC(=O)C1=C(c2ccc(F)cc2F)C[C@@H]2CC[C@H]1N2C(=O)NCc1ccc2c(c1)OCO2	2%	.	-1%	?	.	?
CCCCc1ccc(NC(=S)NCc2ccc(OC)cc2)cc1	51%	10	0%	30%	25	-1%
C/C=C/C=N/Nc1nc(-c2ccc([N+](=O)[O-])cc2)cs1	-4%	10	-16%	-26%	90*	-5%
Cc1cc(C(=O)Nc2cccc(C(=O)O)c2)oc1C	-4%	38*	-4%	47%	81*	162%
CC(C)NC(=O)C1(C)CN(S(C)(=O)=O)CC(=O)N1Cc1cccc(C(F)(F)F)c1 (stereo not drawn)	3%	.	.	.	.	.
CC(C)N1CCN(S(=O)(=O)c2ccccc2)CC1	?	-3	-4%	13%	-2	12%
CCc1ccccc1NC(=O)CNC(=O)CSC(=S)N1CCCC1	-6%	.	1%	?	.	?
CC[N+](C)(CC)CCOC(=O)C(O)(c1ccccc1)C1CCCCC1 (stereo not drawn)	-7%	-2	-12%	13µM*!	-10	12µM*!
c1cnc2c(OCc3cn4cccnc4n3)cccc2c1	-16%	28*	-9%	.	77	52%
Cc1cc(NC(=O)c2c(-c3c(F)cccc3Cl)noc2C)no1	-2%	2	1%	-14%	11	?
Cc1ccc(S(=O)(=O)N(C)C)cc1NC(=O)C1CCCCN1S(=O)(=O)c1ccccc1 (stereo not drawn)	10%	.	-9%	?	.	?
COc1ccc(-c2noc(CCC(=O)O)n2)cc1	3%	4	?	?	13	0%
SMILES	AMA1 RON2 block	Cycloheximide cs	SARS PLP yeast	Pf growth 96h	Shiga toxin inh	Pf growth 48h
COc1cccc(CN(C)CC(O)COc2cc(Cl)ccc2Cl)c1 (stereo not drawn)	1%	1	-1%	?	-2	10µM*
c1ccc2[nH]c(NN=C3CCCCCC3)nc2c1	17%	44*	24%	?	110*	?
O=C1c2ccccc2-n2c1nc1ccccc1c2=O	-2%	32	-13%	0.0037µM*	52*!	0.33µM*
CCCc1ccc(S(=O)(=O)NCc2nnc(SC)n2C)cc1	-14%	-2	1%	?	-5	38%
O=C(Nc1ccc(Cl)c(Cl)c1)Nc1nnc(CSc2ccccc2)s1	-2%	1	-2%	31%	-9	4.7µM*
COC(=O)c1nnc(-c2ccccc2)nc1OC	-1%	5	-4%	11%	-9	0%
CC(=Nc1cc(C(=O)c2ccccc2)ccc1N)C1=C(O)CC(C)(C)CC1=O	4%	29*	-4%	15%	125*	127%
COc1cc(CNC2CCCCCCC2)c(Br)cc1OCCO	9%	-2	6%	?	-6	?
Cc1ccc(C(=O)Nc2cccc3ccccc23)o1	-21%	.	.	.	.	.
COc1ccc(C(=O)N/N=C/c2c(CO)cnc(C)c2O)cc1	61%	-2	4%	?	13	?
Cn1c(SCc2ccc(F)cc2)nnc1-c1ccccn1	-18%	39*	0%	205%	116*	59%
CC(C)(CCl)C(=O)Nc1ccc(C(F)(F)F)cc1	0%	28*	-1%	-5%	26	-9%
Cn1c(=O)cc(SCC(=O)N2CCCC2)c2ccccc21	4%	-3	14%	92%	-2	4%
CN(C)/C=C/c1c([N+](=O)[O-])c2ccc(O)cc2n1-c1ccccc1	-15%	-1	3%	10µM*	-6	?
COC(=O)c1ccc(COc2ccc(/C=N/O)cc2OC)o1	-5%	20*	-1%	?	71*	-68%
Cc1ccc(OCCn2cccc2/C=C2/C(=O)NC(=O)N(Cc3ccco3)C2=O)cc1	-2%	22*	4%	?	37*	36%
COc1ccc(COc2cc(-c3cccc(OC)c3)nc3ccc(NC(=O)c4ccc(Cl)cc4)cc23)cc1	3%	2	4%	3.7µM*	30	2.1µM*
O=C(O)c1ccc(COc2ccc([N+](=O)[O-])cc2)o1	6%	11	2%	235%	26	35%
